RE007 growth inh: less growth of the S. pombe RE007 Vpr strain | Potency, µM (highest dose often 92.2 µM), for the others: at the top dose activity change, negative = less growth, actives largely listed as inhibitors | S. pombe RE007 Vpr strain, BacTiter-Glo ATP luminescence, 24 h | AID 651644 | actives 0.21% (n = 360,000); active = well fitted falling curve with a large enough effect; inconclusive = small, poorly fitted or top-dose-only effect; inactive = no such curve, though single readings can be large or run the other way; also: potency is read from the fitted curve at half-maximal effect; % is scaled to controls: 0 for no effect and ±100 for the full control effect; nearly all actives have a fitted effect of over 50% in size
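Fission yeast RE007 carrying one integrated HIV-1 vpr copy, seeded at OD 0.01 in PMG+AL medium with 23 nL pinned compound. Grown 24 h at 30 degrees; viability read by BacTiter-Glo luminescence after 5 min.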
Giardia FBPA inh: inhibitors of Giardia lamblia fructose-1,6-bisphosphate aldolase; A8B2U2; purified Giardia FBPA; Potency, µM (series often up to 59.6 µM), inactives show top-dose activity, negative = inhibition, hits mostly inhibitors; actives 0.71% (n = 290,000); AID 2451; also: potency is read from the fitted curve at half-maximal effect; % is scaled to controls: 0 for no effect and ±100 for the full control effect; nearly all actives have a fitted effect of over 55% in size
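40 nM FBPA preincubated 10 min at RT with compound (up to 57.5 uM final), then substrate plus GAPDH/TPI/NAD/arsenate coupling and diaphorase/resazurin added. Fluorescence read after 20 min at RT, 525/598 nm.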
LmPK inh: LmPK (Leishmania mexicana) enzyme inhibition; Q27686; purified LmPK, Kinase-Glo ATP luminescence, 1 h; Potency, µM (titrated, usually from 57.5 µM), for inactives: top-dose activity change, negative = inhibition, hits mostly inhibitors; actives 0.37% (n = 290,000); AID 1721; also: potency is read from the fitted curve at half-maximal effect; % is scaled to controls: 0 for no effect and ±100 for the full control effect
Target sequence (Q27686 whole entry, looked up): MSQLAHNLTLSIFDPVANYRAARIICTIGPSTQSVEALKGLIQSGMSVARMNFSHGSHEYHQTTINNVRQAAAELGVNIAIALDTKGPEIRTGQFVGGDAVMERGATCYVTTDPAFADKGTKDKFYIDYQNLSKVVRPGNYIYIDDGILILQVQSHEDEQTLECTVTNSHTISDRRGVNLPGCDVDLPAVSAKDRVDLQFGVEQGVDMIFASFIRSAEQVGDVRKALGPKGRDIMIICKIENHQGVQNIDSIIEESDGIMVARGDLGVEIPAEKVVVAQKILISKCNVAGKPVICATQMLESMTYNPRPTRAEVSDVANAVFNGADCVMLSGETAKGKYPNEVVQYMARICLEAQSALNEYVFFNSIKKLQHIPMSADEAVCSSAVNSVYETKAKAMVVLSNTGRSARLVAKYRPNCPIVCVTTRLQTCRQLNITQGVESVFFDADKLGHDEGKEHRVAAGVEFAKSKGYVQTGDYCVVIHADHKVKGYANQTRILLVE
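Purified LmPK (0.1 nM) converted ADP (0.1 mM) to ATP with PEP (0.5 mM) in imidazole buffer pH 7.2 with KCl and MgCl2, 1 h at room temperature. ATP was read by Kinase-Glo luminescence; data normalized to uninhibited and no-enzyme controls.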
SARS PLpro yeast-1: blocks SARS-CoV papain-like protease in a yeast assay; S. cerevisiae expressing SARS-CoV PLpro, growth rescue; Potency, µM (titrated, usually from 32.9 µM), for the others: at the top dose activity, positive = growth rescue, actives largely listed as activators; actives 0.19% (n = 330,000); AID 485353; calls by dose curve; also: potency is read from the fitted curve at half-maximal effect; 0% is about no effect; nearly all actives have a fitted effect of over 55% in size
Tb PYK inh: inhibitors of Trypanosoma brucei pyruvate kinase; TbPYK enzyme, Kinase-Glo Plus ATP luminescence, 45 min; AID 624173; Potency, µM (series often up to 76.8 µM), for the others: top-dose activity, negative = inhibition, usual class: inhibitors; actives 0.12% (n = 410,000); also: potency is read from the fitted curve at half-maximal effect; % is scaled to controls: 0 for no effect and ±100 for the full control effect; nearly all actives have a fitted effect of over 50% in size
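Screened from lowest to highest concentration, compounds were pinned into TbPYK/substrate mixtures, and ADP (130 uM final) was added. Plates sat at room temperature for 45 min prior to Kinase-Glo Plus detection by luminescence.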
SARS PLpro yeast-2: Inhibits SARS-CoV PLP in yeast, hit validation; yeast expressing SARS-CoV PLpro, growth phenotype rescue; shares compounds with SARS PLpro yeast-1; calls only; actives 19% (n = 1,000); AID 652038; call rule not given here
* marks the source's active call; other numbers are inactive results; i = inactive; ? = inconclusive; · = no result shown; + = active, no number; [ ] = dose if it differs, or a comment. An excerpt weighted towards active compounds, which were near 1.1% of everything screened. Unless noted, calls follow the shape of the dose curve; as a rule, active = well fitted curve in the direction sought with a large enough effect; inconclusive = small, poorly fitted or top-dose-only effect, or another doubt; inactive = no such curve, though single readings can be large; an effect the other way counts as inactive or inconclusive.

SMILES	RE007 growth inh	Giardia FBPA inh	LmPK inh	SARS PLpro yeast-1	Tb PYK inh	SARS PLpro yeast-2
Cc1nc2c3ccccc3nc(NNC(=O)CCC(=O)N3CCN(c4cccc(Cl)c4)CC3)n2n1	·	·	·	·	-3.6%	·
O=c1c2c3c(sc2nc2n1CCCCC2)CCCC3	?	1.4%	-16.4%	4.47µM*	-15.1%	i
O=C(NC(c1ccc(Cl)cc1)c1cc(Cl)c2cccnc2c1O)c1cccnc1 (stereo unspecified)	4.8%	21.4%	1.5%	2.51µM*	-5.9%	i
CC(C)(C)c1cc(C(C)(C)C)c(NC(=O)c2c[nH]c3ccccc3c2=O)cc1O	·	·	·	·	0.0%	·
O=C(NC1CCCCC1)/C(=N\O)c1ccccn1	11.2%	4.6%	-8.7%	?	-2.1%	i
COCC(O)CNc1ccccc1 (stereo unspecified)	-13.5%	-15.7%	-0.1%	?	-15.6%	i
Cc1ccc(C(=O)n2ncn(C)c2=S)cc1	10.7%	-28.2%	-4.7%	-0.5%	?	·
CCCCOC(=O)Oc1ccc2c(=O)c(Oc3cc(C)cc(C)c3)coc2c1	18.7%	2.2%	-4.8%	?	-1.0%	i
COc1cc2[nH]c3c(=O)n(CCN4CCCCC4)cnc3c2cc1OC	-11.9%	-10.5%	3.9%	?	0.9%	i
COC(=O)c1ccc2[nH]c(C3(O)CCCCC3)c(C)c2c1	-0.9%	·	·	-10.6%	3.0%	·
CN1C(=O)c2ccc(NC(=O)c3ccc(N4CCCCC4)c([N+](=O)[O-])c3)cc2C1=O	1.6%	7.3%	2.9%	14.1µM*	6.8%	i
CCOc1ccccc1Nc1nnc(SCc2nnc(-c3cc(OC)c(OC)c(OC)c3)o2)s1	-7.6%	-3.6%	-3.2%	?	-4.1%	i
COc1ccc(NC(=O)CN2CCOCC2)cc1S(=O)(=O)N1CCCCC1	1.1%	·	·	?	2.3%	i
CCC(=O)OC1CCC2C3CCc4cc(O)ccc4C3CCC12C (stereo unspecified)	·	·	·	·	0.0%	·
COc1ccc(NC(=O)Nc2nnc(SCC(=O)Nc3cccc(C)c3C)s2)cc1	·	·	·	·	-4.5%	·
S=c1[nH]nc(C2CCCCC2)n1/N=C/c1cccc(Br)c1	4.9%	12.7%	1.5%	0.5%	-11.7%	·
O=C(/C=C1\NC2(CCCC2)Cc2ccccc21)C(=O)N/N=C/c1ccccc1O	7.2%	6.5%	-5.0%	7.94µM*	-6.0%	+
Cc1ccc(NC(=S)NCC2CCCO2)cc1C (stereo unspecified)	24.4%	-7.9%	4.3%	-4.7%	0.3%	·
O=C(CN1CCN(c2ncccn2)CC1)Nc1ccccc1-n1cccc1	4.4%	?	0.6%	14.1µM*	2.9%	i
COc1cccc(CN(C)C(=O)CC2C(=O)NCCN2C2Cc3ccccc3C2)c1 (stereo unspecified)	-19.5%	·	-10.9%	·	4.3%	i
Cc1cc(NC(=O)C2CCCN(S(=O)(=O)c3cccc4nsnc34)C2)ccc1Br (stereo unspecified)	·	·	·	·	3.9%	·
COc1cccc(Cn2c(NCc3ccc(C)cc3)nc3c2c(=O)n(C)c(=O)n3C)c1	·	·	·	·	1.1%	·
C=CCc1cccc(/C=N/NC(=O)C(C)Nc2ccc(C)cc2)c1O (stereo unspecified)	·	-8.7%	-4.6%	?	-10.4%	i
CCc1ccc(NC(=O)C2CCCN(S(=O)(=O)c3c(C)noc3/C=C/N(C)C)C2)cc1 (stereo unspecified)	·	·	·	·	1.5%	·
NCCCC(N)C(=O)O (stereo unspecified)	·	·	·	·	-5.9%	·
SMILES	RE007 growth inh	Giardia FBPA inh	LmPK inh	SARS PLpro yeast-1	Tb PYK inh	SARS PLpro yeast-2
CCOc1ccc(-n2c(SCC(=O)Nc3cccc(Cl)c3)nc3c(oc4ccccc43)c2=O)cc1	·	·	·	·	1.7%	·
CCCN1CCN(C(=O)c2noc3c2COc2ccc(C)cc2-3)CC1	4.2%	-9.3%	-1.6%	?	1.7%	i
O=C(Cn1ncc2c3ccccc3n(Cc3cccc(Cl)c3)c2c1=O)NCCCN1CCCCC1	·	·	·	·	0.2%	·
COc1ccc(CCNC(=O)Cc2c(C)c3cc4c(C(C)(C)C)coc4c(C)c3oc2=O)cc1OC	·	·	·	·	0.5%	·
CCOc1ccc(Nc2oc(-c3cccc(Cl)c3)nc2C#N)cc1	6.9%	2.3%	-1.1%	?	-11.1%	?
Cc1ccc(-c2nc3ccccc3c(=O)n2-c2cc(C)ccn2)cc1	40.3%	5.3%	-6.9%	3.98µM*	6.2%	i
O=S(=O)(Nc1ccc(F)c(Cl)c1)c1ccc(Br)s1	·	·	·	·	-5.4%	·
COC(=O)[C@@H]1CC[C@H](C)[C@@H](c2ccc(C)cc2)N1C(=O)c1ccc(/C=N\OC[C@@H](O)[C@H]2O[C@H]3OC(C)(C)O[C@H]3[C@@H]2O)cc1	·	2.0%[12.9 µM]	·	·	·	·
COc1cccc(/C=N/NC(=O)C(=O)Nc2ccccc2OC(F)(F)C(F)F)c1O	-5.4%	-19.4%	5.2%	3.55µM*	-9.5%	i
COc1ccc(-c2cc(N3C(=O)Nc4ccccc4N3O)n[nH]2)cc1	-0.1%	5.1%	5.1%	11.2µM*	-13.3%	i
COc1cccc(CNc2ccc(S(N)(=O)=O)cc2)c1OC	5.4%	0.4%	2.9%	?	19.6%	i
Cc1ccc(S(=O)(=O)Nc2ccc(O)c3ncccc23)cc1	-6.9%	-0.8%	2.0%	?	-0.1%	+
Cc1ccc(SC(C)C(=O)Nc2c(C)n(C)n(-c3ccccc3)c2=O)cc1 (stereo unspecified)	21.5%	14.1%	8.2%	?	-6.1%	+
Cc1ncc(CO)c(/C=N/Nc2ccc(C(F)(F)F)cn2)c1O	1.6%	-18.2%	2.2%	7.3%	-15.5%	·
CCc1nc2ccccc2c(C(=O)Oc2cccc3cccnc23)c1C	12.1%	10.4%	6.3%	8.7%	-5.5%	·
ClCc1nnc(-c2cc3c(s2)CCCC3)o1	-21.9%	-2.2%	2.4%	?	-0.6%	i
Cc1cccc(NC(=S)NCC2CCCO2)c1 (stereo unspecified)	10.5%	-2.3%	-1.7%	?	-4.5%	i
Cc1ncc(CO)c(/C=N/NC(=S)Nc2ccc(F)cc2)c1O	-5.3%	?	2.2%	5.62µM*	?	i
CCCCNc1cc(C)nc(N2CCOCC2)n1	-3.6%	1.8%	-2.4%	?	-5.0%	i
O=C(Nc1nc(-c2ccccn2)cs1)C1COc2ccccc2O1 (stereo unspecified)	?	?	2.9%	?	-1.8%	+
O=C1CCC(c2ccccc2)c2ccccc21 (stereo unspecified)	7.2%	·	·	·	4.3%	·
N#Cc1ccc(Oc2ccc(-c3cnc4ccccc4n3)cc2)cc1C#N	7.7%	2.0%	-2.0%	2µM*	-4.2%	+
CN1CCCN(Cc2nc(-c3ccc(Cl)cc3)no2)CC1	-2.8%	-13.1%	1.8%	0.6%	0.0%	·
O=[N+]([O-])c1ccc(N/N=C/c2cccc(O)c2O)c(S(=O)(=O)N2CCOCC2)c1	10.0%	?	5.0%	-1.2%	-3.2%	·

Bioassay records (PubChem BioAssay)
